The compounds below were run on Plasmodium falciparum NF54-HGL (transmission to Anopheles stephensi) (assay: percentage of barcode signal found in uninfected mosquitoes (transmission-blocking activity); higher = stronger blocking of transmission to mosquito, active = 80 or more). Conditions: 10 µM; gametocyte preincubation time 24 h; readout time post-feed 8 days.
Procedure: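 The mixture was fed to Anopheles stephensi in 96-well plates as blood meals tagged with DNA-barcoded Asaia bacteria. Eight days later, mosquitoes were classed infected or uninfected by luminescence (mean + 5 SD of unfed controls). Barcodes were quantified by Luminex MagPlex-TAG in the pooled uninfected and infected Asaia cultures, background-corrected, and the score is % of barcode signal in uninfected mosquitoes = 100*Iu/(Iu+Ii).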
With CN1CCN(c2cc(-c3ccc(F)cc3)nc(-c3ccncc3)n2)CC1 the “percentage of barcode signal found in uninfected mosquitoes” value (“percentage of barcode signal found” below) was 1.2% (inactive).
In the case of Cc1cccc(NC(=O)c2cc(S(=O)(=O)N(C)c3ccc(F)cc3)ccc2Cl)n1, the “percentage of barcode signal found” value was 46.1% (inactive).
CO[C@@H](C(=O)N1Cc2[nH]nc(NC(=O)c3ccc(N4CCN(C)CC4)cc3)c2C1)c1ccccc1 was tested, and the “percentage of barcode signal found” value was 68.7% (inactive).
CCOc1ccc2cc(-c3nn(CC4CCN(C)CC4)c4ncnc(N)c34)ccc2c1 was tested, and the “percentage of barcode signal found” value was -7.02% (inactive).
For O=C1N(Cc2cc3ccccc3s2)CC2CN(Cc3ccccc3)CCN12 (stereo not given), the “percentage of barcode signal found” value was 58.1% (inactive).
COc1ccccc1C(C)NCC(=O)Nc1cc(C(F)(F)F)ccc1Cl (stereo not given) was tested, and the “percentage of barcode signal found” value was 11.8% (inactive).
For N#Cc1nc(-c2ccccc2)oc1S(=O)(=O)c1ccc(Cl)cc1, the “percentage of barcode signal found” value was 72.7% (inactive).
With CC(C(=O)Nc1ccc2oc(-c3ccncc3)nc2c1)c1ccccc1 (stereo not given) the “percentage of barcode signal found” value was -6.05% (inactive).
With COc1cccc(OCC(=O)c2ccc(Br)cc2)c1 the “percentage of barcode signal found” value was 13.7% (inactive).
For Brc1cncc(-c2cc(NCCCn3ccnc3)nc(-c3ccccc3)n2)c1, the “percentage of barcode signal found” value was -0.102% (inactive).
For CC(Oc1cccc(Cl)c1)C(=O)Nc1ccc2oc(-c3ccncc3)nc2c1 (stereo not given), the “percentage of barcode signal found” value was 47.8% (inactive).
In the case of O[C@@H](c1cc(C(F)(F)F)nc2c(C(F)(F)F)cccc12)[C@H]1CCCCN1, the “percentage of barcode signal found” value was 43.2% (inactive).
For CC(=O)Oc1ccccc1C(=O)Nc1ncc([N+](=O)[O-])s1, the “percentage of barcode signal found” value was 8.87% (inactive).
For CCCn1nnc(NC(=O)COc2ccc(C3CCCCC3)cc2)n1, the “percentage of barcode signal found” value was 3.33% (inactive).
With COc1ccc(-c2nc(-c3cccc(NC(=O)Cc4ccc(F)cc4)c3)no2)cc1OC the “percentage of barcode signal found” value was 5.39% (inactive).
